Test results taken from ChEMBL document CHEMBL3988442, “University of Dundee, Small-Polar-MMV Screening Library” (2021).
For some of these results: Entries with a potency or affinity are not part of this list.

Experiments:
Parameters in all cases: scale not given: direction of the effect not stated beside the values
[1] = target: Protein translocase subunit SecA (Escherichia coli (strain K12)) (UniProt P10408); experiment: Assay to Identify E. coli SecA ATPase Inhibitors; assay type: functional; details: 30 µM
Sequence of Protein translocase subunit SecA (Escherichia coli (strain K12)) (P10408 whole entry): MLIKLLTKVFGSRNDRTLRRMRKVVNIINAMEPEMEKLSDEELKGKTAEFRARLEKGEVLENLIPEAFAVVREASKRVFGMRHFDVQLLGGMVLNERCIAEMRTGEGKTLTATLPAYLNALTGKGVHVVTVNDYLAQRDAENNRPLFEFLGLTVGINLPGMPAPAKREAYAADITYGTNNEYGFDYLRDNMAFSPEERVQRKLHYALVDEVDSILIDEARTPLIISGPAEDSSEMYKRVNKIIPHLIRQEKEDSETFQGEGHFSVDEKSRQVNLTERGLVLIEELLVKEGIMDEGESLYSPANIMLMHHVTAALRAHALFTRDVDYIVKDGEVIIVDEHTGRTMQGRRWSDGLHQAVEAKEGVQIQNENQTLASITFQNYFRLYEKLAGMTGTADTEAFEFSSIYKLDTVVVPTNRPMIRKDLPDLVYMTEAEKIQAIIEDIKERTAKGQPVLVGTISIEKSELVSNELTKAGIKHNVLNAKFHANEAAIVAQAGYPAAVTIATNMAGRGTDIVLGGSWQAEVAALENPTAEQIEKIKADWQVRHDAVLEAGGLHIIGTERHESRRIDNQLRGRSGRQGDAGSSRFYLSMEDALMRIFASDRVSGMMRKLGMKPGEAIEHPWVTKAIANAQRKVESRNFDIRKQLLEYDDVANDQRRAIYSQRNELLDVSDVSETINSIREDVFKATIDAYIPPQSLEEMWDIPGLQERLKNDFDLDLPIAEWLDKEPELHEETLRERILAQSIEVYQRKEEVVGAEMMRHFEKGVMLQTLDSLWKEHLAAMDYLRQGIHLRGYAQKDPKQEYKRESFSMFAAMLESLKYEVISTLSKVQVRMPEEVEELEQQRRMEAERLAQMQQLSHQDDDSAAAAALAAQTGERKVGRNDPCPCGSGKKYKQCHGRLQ

[2] = target: T1, Ubiquitin-activating enzyme e1, putative (Leishmania donovani (strain BPK282A1)) (UniProt E9BSI1); experiment: Leishmania donovani Ubiquitin Activating Enzyme (LdE1); assay type: functional; details: 30 µM
T1 sequence (whole entry): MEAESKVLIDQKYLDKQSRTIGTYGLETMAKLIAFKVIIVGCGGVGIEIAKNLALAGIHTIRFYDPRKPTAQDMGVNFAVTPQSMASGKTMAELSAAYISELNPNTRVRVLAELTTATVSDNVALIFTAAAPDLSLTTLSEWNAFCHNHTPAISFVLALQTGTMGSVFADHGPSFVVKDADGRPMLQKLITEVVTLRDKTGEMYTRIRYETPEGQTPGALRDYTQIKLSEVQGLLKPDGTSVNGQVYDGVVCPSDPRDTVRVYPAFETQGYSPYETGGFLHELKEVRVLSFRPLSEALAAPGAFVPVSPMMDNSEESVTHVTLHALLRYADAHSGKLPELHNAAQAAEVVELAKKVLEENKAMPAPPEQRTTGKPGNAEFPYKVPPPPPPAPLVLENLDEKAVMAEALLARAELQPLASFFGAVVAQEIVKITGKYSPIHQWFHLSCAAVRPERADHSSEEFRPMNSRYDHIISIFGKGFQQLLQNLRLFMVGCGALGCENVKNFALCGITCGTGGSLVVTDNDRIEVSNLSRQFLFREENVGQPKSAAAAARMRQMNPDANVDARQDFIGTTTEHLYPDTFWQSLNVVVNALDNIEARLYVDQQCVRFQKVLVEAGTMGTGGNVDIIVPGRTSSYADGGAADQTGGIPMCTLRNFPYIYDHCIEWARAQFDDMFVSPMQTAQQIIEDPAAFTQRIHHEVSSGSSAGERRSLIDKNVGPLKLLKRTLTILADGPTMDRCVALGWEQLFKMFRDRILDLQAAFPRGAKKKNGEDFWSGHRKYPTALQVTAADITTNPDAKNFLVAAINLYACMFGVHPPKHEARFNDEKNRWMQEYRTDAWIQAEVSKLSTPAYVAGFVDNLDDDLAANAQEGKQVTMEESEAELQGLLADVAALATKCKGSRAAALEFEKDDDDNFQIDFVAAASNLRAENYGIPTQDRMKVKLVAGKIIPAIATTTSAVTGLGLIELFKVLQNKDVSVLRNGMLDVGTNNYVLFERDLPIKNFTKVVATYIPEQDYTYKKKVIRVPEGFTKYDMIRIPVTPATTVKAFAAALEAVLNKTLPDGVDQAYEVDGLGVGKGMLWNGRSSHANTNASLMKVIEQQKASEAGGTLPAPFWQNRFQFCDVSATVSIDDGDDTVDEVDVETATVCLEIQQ

[3] = target: AMP-activated protein kinase, AMPK (Homo sapiens) (UniProt P54646+O43741+P54619+Q9UGJ0+Q9Y478+Q13131+Q9UGI9); experiment: AMP-dependent Kinase enzyme assay. An in vitro enzyme assay that detects ADP turnover that is directly proportional to AMPK activity. This uses naive AMPK that is activated during the assay with MK-8722; assay type: functional; details: 30 µM
[4] = target: Sialic acid-binding Ig-like lectin 9 (Homo sapiens) (UniProt Q9Y336); experiment: Hs-Siglec9 ALPHAscreen SOP 20170721; details: 10 µM
Sequence of Sialic acid-binding Ig-like lectin 9 (Homo sapiens) (Q9Y336 whole entry): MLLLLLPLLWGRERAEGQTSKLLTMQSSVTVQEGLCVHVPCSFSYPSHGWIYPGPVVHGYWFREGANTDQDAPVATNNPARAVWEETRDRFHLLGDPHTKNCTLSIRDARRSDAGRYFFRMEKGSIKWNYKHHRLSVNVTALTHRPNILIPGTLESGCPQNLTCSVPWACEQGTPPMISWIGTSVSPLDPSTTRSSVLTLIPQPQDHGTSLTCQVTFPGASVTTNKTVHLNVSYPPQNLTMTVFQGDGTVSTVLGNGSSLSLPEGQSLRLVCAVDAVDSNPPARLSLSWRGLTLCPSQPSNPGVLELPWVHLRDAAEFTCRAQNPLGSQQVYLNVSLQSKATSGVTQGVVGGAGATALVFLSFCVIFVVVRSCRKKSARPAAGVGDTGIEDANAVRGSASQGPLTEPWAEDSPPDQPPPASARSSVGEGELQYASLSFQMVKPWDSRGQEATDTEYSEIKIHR

Trypanosoma cruzi = experiment: Trypanosoma cruzi phosphomannomutase and mannose-1-phosphate guanylyltransferase assay; assay type: functional; details: 10 µM
[5] = target: T2, Arginase-2, mitochondrial (Homo sapiens) (UniProt P78540); experiment: in vitro enzyme assay to detect the production of urea directly proportional to the activity of Arginase II; assay type: functional; details: 33.3 µM; also: in the data most compounds retested in dose-response had high values
T2 sequence (whole entry): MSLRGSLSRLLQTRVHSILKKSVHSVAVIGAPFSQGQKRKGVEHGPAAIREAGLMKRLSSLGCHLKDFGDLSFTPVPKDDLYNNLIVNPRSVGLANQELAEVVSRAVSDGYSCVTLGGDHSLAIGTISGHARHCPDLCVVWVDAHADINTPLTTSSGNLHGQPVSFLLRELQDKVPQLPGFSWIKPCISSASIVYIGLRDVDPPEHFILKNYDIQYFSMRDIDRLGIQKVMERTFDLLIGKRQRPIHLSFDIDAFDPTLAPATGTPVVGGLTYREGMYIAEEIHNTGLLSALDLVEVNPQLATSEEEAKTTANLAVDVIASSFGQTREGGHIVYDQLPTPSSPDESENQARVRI

[6] = target: T3, Proteasome subunit beta (Trypanosoma cruzi) (UniProt O96673); experiment: Trypanosoma cruzi proteasome chymotrypsin-like activity (TcProtChymo) assay.; also: in the data most compounds retested in dose-response had high values; assay type: functional; details: 9.37 µM
T3 sequence (whole entry): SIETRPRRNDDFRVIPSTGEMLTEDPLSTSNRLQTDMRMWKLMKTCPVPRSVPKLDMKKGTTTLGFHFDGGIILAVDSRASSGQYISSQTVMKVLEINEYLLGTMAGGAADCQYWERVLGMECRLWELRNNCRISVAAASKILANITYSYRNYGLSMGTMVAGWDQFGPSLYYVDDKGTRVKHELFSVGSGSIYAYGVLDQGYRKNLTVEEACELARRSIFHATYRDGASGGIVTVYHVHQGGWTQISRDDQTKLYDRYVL

Homo sapiens = species on record: Homo sapiens; experiment: To identify inhibition of the IFN signalling (Jak-Stat) pathway via expression of an eGFP reporter gene under the control of an IFN-stimulated response element (ISRE) containing MxA promoter.; assay type: functional; details: 30 µM
[7] = target: T4, Tyrosyl-tRNA synthetase, putative (Trypanosoma cruzi (strain CL Brener)) (UniProt Q4DSP6); experiment: Trypanosoma cruzi tyrosyl tRNA synthetase (TcYRS) _High Tyrosine SOP; assay type: functional; details: 30 µM; also: in the data most compounds retested in dose-response had high values
T4 sequence (whole entry): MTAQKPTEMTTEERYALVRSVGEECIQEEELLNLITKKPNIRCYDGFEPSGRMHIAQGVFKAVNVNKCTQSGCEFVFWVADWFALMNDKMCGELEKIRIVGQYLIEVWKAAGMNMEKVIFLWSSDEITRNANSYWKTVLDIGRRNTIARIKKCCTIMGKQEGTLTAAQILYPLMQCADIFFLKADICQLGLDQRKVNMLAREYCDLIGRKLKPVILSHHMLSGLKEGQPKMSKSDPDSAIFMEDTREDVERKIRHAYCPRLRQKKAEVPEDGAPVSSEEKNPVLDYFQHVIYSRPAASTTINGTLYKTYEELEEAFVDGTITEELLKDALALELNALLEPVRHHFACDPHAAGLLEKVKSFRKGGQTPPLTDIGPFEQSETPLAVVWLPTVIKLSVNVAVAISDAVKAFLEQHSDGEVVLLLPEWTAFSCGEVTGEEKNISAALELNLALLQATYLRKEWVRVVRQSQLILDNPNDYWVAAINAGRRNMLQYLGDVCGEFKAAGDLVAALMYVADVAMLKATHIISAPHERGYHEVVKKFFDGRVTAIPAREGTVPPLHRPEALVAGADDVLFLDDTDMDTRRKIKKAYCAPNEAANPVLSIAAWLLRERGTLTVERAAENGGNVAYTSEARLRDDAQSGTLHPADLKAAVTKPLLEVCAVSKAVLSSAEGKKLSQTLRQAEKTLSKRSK

[8] = target: T4, Tyrosyl-tRNA synthetase, putative (Trypanosoma cruzi (strain CL Brener)); experiment: Trypanosoma cruzi tyrosyl tRNA synthetase (TcYRS) SOP; assay type: functional; details: 30 µM
[9] = target: Chromo domain-containing protein 1 (Saccharomyces cerevisiae (strain ATCC 204508 / S288c) (Baker's yeast)) (UniProt P32657); experiment: ScCHD-1 Enzyme Inhibition Assay; assay type: functional; details: 30 µM; also: in the data most compounds retested in dose-response had high values
Sequence of Chromo domain-containing protein 1 (Saccharomyces cerevisiae (strain ATCC 204508 / S288c) (Baker's yeast)) (P32657 whole entry, the tested form may be a part): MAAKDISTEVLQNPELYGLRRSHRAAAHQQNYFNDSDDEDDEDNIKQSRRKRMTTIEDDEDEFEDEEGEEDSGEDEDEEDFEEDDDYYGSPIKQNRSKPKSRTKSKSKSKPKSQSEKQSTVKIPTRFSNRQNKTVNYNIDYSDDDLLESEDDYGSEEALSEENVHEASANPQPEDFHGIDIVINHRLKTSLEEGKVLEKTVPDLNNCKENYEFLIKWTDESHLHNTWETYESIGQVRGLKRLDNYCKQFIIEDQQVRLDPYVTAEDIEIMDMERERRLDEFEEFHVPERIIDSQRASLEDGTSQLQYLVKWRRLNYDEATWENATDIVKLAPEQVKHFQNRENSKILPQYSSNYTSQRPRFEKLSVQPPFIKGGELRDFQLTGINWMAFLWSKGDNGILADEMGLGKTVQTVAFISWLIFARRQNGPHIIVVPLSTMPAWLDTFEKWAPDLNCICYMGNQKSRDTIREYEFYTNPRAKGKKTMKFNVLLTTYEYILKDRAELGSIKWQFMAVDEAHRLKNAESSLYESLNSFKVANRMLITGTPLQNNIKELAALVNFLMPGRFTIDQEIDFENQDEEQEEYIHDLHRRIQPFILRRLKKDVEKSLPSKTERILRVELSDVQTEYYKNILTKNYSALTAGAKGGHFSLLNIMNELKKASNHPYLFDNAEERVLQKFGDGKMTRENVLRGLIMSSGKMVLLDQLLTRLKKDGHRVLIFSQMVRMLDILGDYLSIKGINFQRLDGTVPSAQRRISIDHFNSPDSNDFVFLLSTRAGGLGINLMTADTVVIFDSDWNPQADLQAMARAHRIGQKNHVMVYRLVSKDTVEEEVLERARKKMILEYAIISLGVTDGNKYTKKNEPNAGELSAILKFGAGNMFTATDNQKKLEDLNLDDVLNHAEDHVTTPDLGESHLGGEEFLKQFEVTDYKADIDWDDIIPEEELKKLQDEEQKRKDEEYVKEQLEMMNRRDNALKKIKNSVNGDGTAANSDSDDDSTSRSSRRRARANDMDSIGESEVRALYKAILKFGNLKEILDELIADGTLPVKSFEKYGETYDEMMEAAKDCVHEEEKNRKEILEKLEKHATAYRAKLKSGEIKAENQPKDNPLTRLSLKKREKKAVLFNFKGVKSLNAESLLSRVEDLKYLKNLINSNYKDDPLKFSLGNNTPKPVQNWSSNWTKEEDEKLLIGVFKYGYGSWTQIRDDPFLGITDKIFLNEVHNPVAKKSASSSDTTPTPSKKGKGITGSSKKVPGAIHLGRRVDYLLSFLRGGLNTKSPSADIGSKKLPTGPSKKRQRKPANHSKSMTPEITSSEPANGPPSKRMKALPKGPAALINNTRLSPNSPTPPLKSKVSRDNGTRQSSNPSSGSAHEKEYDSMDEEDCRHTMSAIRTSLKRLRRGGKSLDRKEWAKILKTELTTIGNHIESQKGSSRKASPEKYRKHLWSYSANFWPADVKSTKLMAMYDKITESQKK

Structure (SMILES)	Percent Effect [1] [%]	Percent Effect [2] [%]	Percent Effect [3] [%]	Percent Effect [4] [%]	Percent Effect (Trypanosoma cruzi) [%]	Percent Effect [5] [%]	Percent Effect [6] [%]	Percent Effect (Homo sapiens) [%]	Percent Effect [7] [%]	Percent Effect [8] [%]	Percent Effect [9] [%]
Cc1cnn(CC(C)NCc2ccc(OCc3ccncc3)cc2)c1 (stereo not given)	-5.11	-1.27	4.3	-6.57	-6.67	-3.66	9.95	24.2	5.21	5.06	-25.8
O=C(NCc1ccc(-n2cncn2)nc1)c1ccc2c(c1)CCO2	-5.02	8.11	-9.05	1.05	1.79	-2.4	-3.96	14.7	7.39	13.6	-6.1
Cc1ccc(OCCC(=O)NC2CCc3nc(C)cn3C2)cc1 (stereo not given)	-3.65	5.26	5.43	5.54	0.0974	-4.73	14.7	15.1	3.19	10.4	-1.61
CC(C)c1cc(NC(=O)CN2CCc3ccccc3C2)on1	-4.45	28.6	-1.59	2.02	5.99	-2.85	10.6	14.1	7.77	26.8	-12.1
Cc1cc(C)n(C2CN(CC(=O)NC3CCOCC3)C2)n1	-6.74	6.33	6.98	1.96	-1.33	-1.94	9.26	10.4	8.33	15.2	-15
